Shown are actives, neighbours in structure and some others; about 14% of the full set was active somewhere.
Pf growth 48h = Primary qHTS for delayed death inhibitors of the malarial parasite plastid, 48 hour incubation; P. falciparum luciferase growth in erythrocytes, 48 h; Potency, µM (top dose mostly 28.7 µM), without a hit: at the highest dose activity change, negative = inhibition, hits mostly inhibitors; actives 5.9% (n = 310,000); further: potency means the concentration at half of the fitted maximal effect
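Luciferase-expressing parasites in RBCs, 2% Hct / 0.1% parasitemia final; RPMI 1640 + 0.5% Albumax; 37 C, 5% CO2, one generation; luminescence read-out, lower signal = inhibition.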
HCMV inh = qHTS Assay for inhibitors of the human cytomegalovirus (HCMV) | HFF cells, HCMV-luciferase reporter, 72 h; hits give low values | actives 4.5% (n = 410,000) | activity change, negative = inhibition, % at 57.5 µM; in the data active means activity change below about -60%; inconclusive means no clear call, values can overlap the other calls; inactive means above about -39%
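Cell-based, HFFs, 1000 cells/well, 16 h 37C; cpds in DMSO + HCMV-luc, MOI 1 PFU/cell; 72 h 37C; OneGlo luminescence after 5 min RT; norm. to buffer vs Salinomycin 10uM.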
Pf growth 96h = Primary qHTS for delayed death inhibitors of the malarial parasite plastid, 96 hour incubation. AID 504834, 2011. Potency, µM (highest dose often 28.7 µM), without a hit: top-dose activity change, negative = inhibition, usual class: inhibitors. actives 6.9% (n = 320,000). P. falciparum luciferase reporter growth, 96 h; further: potency means the concentration at half of the fitted maximal effect
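Parasite growth measured via integrated firefly luciferase reporter in P. falciparum. Infected erythrocytes at 2% hematocrit, 0.05% parasitemia final were treated 96 hours at 37 C under 5% CO2, and luminescence was read.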
Sm TGR block = qHTS Assay for the Inhibitors of Schistosoma Mansoni Peroxiredoxins; Schistosoma mansoni thioredoxin glutathione reductase (TGR), Q962Y6; purified TGR, DTNB reduction, TNB absorbance 405 nm; Potency, µM (top dose mostly 114 µM), for the others: at the top dose activity change, negative = inhibition, hits mostly inhibitors; actives 3% (n = 360,000); further: potency means the concentration at half of the fitted maximal effect; nearly all actives have a fitted effect of over 60% in size
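TGR 20 nM + NADPH 100 uM (dispensed conc.), cpd preinc 15 min RT; start with NADPH (500 uM addition) then DTNB (15 mM addition). Kinetic TNB absorbance, 405 nm filter. Four-parameter Hill fit across titration.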
Giardia FBPA inh = qHTS Assay for Inhibitors of Fructose-1,6-bisphosphate Aldolase from Giardia Lamblia; Potency, µM (series often up to 59.6 µM), inactives show top-dose activity, negative = inhibition, actives largely listed as inhibitors; A8B2U2; AID 2451, 2010; purified Giardia FBPA; actives 0.71% (n = 290,000); further: potency means the concentration at half of the fitted maximal effect; nearly all actives have a fitted effect of over 55% in size
Target sequence (A8B2U2 whole entry, looked up): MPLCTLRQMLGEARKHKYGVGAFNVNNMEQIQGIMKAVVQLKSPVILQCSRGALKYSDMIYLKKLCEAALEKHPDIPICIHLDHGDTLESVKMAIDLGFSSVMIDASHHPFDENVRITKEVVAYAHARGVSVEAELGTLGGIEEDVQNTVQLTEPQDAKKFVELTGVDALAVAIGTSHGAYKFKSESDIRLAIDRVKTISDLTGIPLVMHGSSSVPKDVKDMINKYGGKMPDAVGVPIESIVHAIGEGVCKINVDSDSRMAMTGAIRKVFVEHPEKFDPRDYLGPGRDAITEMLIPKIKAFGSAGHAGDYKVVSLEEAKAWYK
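Giardia FBPA (40 nM reagent) was preincubated 10 min at RT with compound (up to 57.5 uM final), then substrate plus GAPDH/TPI/NAD/arsenate coupling system with diaphorase/resazurin was added; resorufin fluorescence (525/598 nm) was read after 20 min.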
Numbers without * were called inactive; ? = inconclusive; . = no result given; + = active, no number; ! = a repeat was not active; [ ] = remark or other dose. Unless noted, the call rests on the fitted dose curve; in most records, active means well fitted curve in the direction sought with a large enough effect; inconclusive means small, poorly fitted or top-dose-only effect, or another doubt; inactive means no such curve, though single readings can be large; an effect the other way counts as inactive or inconclusive. On the % scale 0 is the no-effect control and ±100 the full control effect.

SMILES | Pf growth 48h | HCMV inh | Pf growth 96h | Sm TGR block | Giardia FBPA inh
COC(=O)C1=C(c2ccc(F)cc2F)C[C@@H]2CC[C@H]1N2C(=O)NCc1ccc(C(F)(F)F)cc1 | 12µM* | 1 | ? | -4% | .
O=C1NC(=O)C2C3C=CC(C12)C1C(=O)NC(=O)C31 (stereo not drawn) | . | 17 | . | . | .
COc1ccccc1C(=O)N/C(=C/c1ccc2c(c1)OCO2)C(=O)Nc1ccc(C(=O)O)cc1 | ? | 30 | -14% | -1% | -7%
CC[C@]12c3[nH]c4ccccc4c3CCN1C(=O)C(CC(=O)NC/C=C(\C)CCC=C(C)C)C[C@@H]2C(=O)N1CCN(C(=O)c2ccco2)CC1 (stereo partly drawn) | . | -13 | . | . | .
CCc1cc(SC#N)cc(C)c1NC(=O)CCl | 13µM* | -96* | ? | 10µM* | -14%
COc1ccc(Cl)cc1NC(=O)CN(C)C1CCS(=O)(=O)C1 (stereo not drawn) | ? | 25 | ? | 50µM* | .
O=C(CN1C(=O)NC(c2ccccc2)(c2ccccc2)C1=O)N1CCN(c2ccccc2F)CC1 | 13µM* | -32 | ? | -14% | .
CCC1CC=CC2C1C(=O)N(Cc1ccccc1)C2c1cc(C)ccc1F (stereo not drawn) | . | . | . | . | -1%
O=C(Nc1ccc2c(c1)COC2=O)c1ccc(Cl)c(Cl)c1 | 24% | 43 | 26% | -9% | .
C[n+]1c(-c2ccccc2)cc2c(=Cc3ccccc3)c3ccccc3n21 | . | -99* | . | . | .
O=C(c1ccccc1)C(C(=O)N1CCCCC1)n1ccccc1=O (stereo not drawn) | 12% | 19 | 51% | -10% | 20%
Cc1cc(C)c2sc(NC(=O)C3CC3)nc2c1 | 47% | 128 | 65% | -23% | 5%
C[C@H](CO)N1C[C@H](C)[C@@H](CN(C)S(=O)(=O)c2ccc(F)cc2)Oc2ncc(Br)cc2C1=O | . | -10 | . | . | .
Cc1ccc(Cn2c(=O)n(Cc3ccccc3)c(=O)c3oc4ccccc4c32)cc1 | . | 12 | . | 1% | .
Nc1c(S(=O)(=O)c2cccc(Cl)c2)c2nc3ccccc3nc2n1/N=C/c1ccc(O)c(O)c1 | 7.4µM* | . | -16% | -21% | -8%
N#Cc1ccc(CN2CCCC3(CCN(C(=O)c4cnccn4)CC3)C2)cc1 | . | . | . | . | 1%
O=C1CC(c2ccccc2)CC(O)=C1C=NCCN1CCN(C(=O)Cc2ccccc2)CC1 (stereo not drawn) | . | -1 | 37% | -33% | 0%
CCOC(=O)c1c(S(=O)(=O)NCC(=O)N2CCN(c3ccc(F)cc3)CC2)c(C)n(C)c1C | ? | -18 | -1% | -7% | 1%
CCC(=O)N1c2ccccc2CC1C(=O)NCc1cc(Br)ccc1OC (stereo not drawn) | . | 19 | . | 6% | .
O=c1cnc2cnc(N3CCOCC3)nc2n1C1CC1 | . | . | . | . | 10%
O=S(=O)(Nc1cccc(Cl)c1)c1ccc2[nH]c3c(c2c1)CCCCCC3 | . | -34 | . | -1% | .
OC(CCN1CCCCC1)c1ccc(-c2ccccc2)cc1 (stereo not drawn) | . | 14 | 4.7µM* | 6% | 5%
Cc1sc2nc(-c3ccccn3)[nH]c(=O)c2c1-c1ccccc1 | 1.5µM* | -61* | ? | 9% | ?
COc1cccc(C(=O)c2cn(CC(=O)NCCc3ccccc3)c3nc(C)ccc3c2=O)c1 | . | 26 | . | -13% | .
CCOC(=O)c1c(CN(C)C)n(-c2ccc(C)cc2)c2cc(Br)c(O)cc12 | 0.74µM* | -7 | 0.33µM* | -20% | 1%
SMILES | Pf growth 48h | HCMV inh | Pf growth 96h | Sm TGR block | Giardia FBPA inh
CN(CC/C=C1/c2ccccc2CSc2ccccc21)CCCO | 12µM* | 2 | 13µM* | 2% | -14%
COc1cc2[nH]c(=S)nc(NC3CCCCCC3)c2cc1OC | ? | -74* | 8% | 1% | 4%
Cc1ccc(NC(=O)[C@@H]2CCCN2C(=O)c2cccs2)cc1S(=O)(=O)N1CCCCC1 | ? | -21 | ? | -4% | .
C[n+]1ccccc1/C=C/c1ccc2ncccc2c1 | 1.2µM* | 49 | ? | -36% | -26%
Cc1ccsc1/C=N/NC(=O)c1cccc(S(=O)(=O)Nc2ccccc2Cl)c1 | 17% | -18 | 15% | 3% | ?
CCN(CC)S(=O)(=O)c1ccc(C(=O)Nc2nnc(-c3ccco3)o2)cc1 | ? | -22 | ? | 4% | ?
Cc1nn(C)cc1[C@@H]1C[C@H]2CN(Cc3cccc(Cl)c3)C(=O)[C@]23CCCN13 | ? | -19 | ? | -11% | 2%
CCN1CCN(C(c2ccc(Cl)cc2)c2c(O)cc(C)n(CCOC)c2=O)CC1 (stereo not drawn) | . | -5 | . | 4.5µM* | .
CCc1nc2ccc(C(=O)NCc3ccc(OC)cc3)cn2c1N(C)C(=O)Cc1ccccc1 | . | -30 | . | . | .
O=C(NCc1ccccn1)C(C(=O)c1ccc(F)cc1)n1ccccc1=O (stereo not drawn) | 7% | -10 | 13µM* | -27% | -20%
COc1cccc(C(=O)NCCS(=O)(=O)N2CCc3ccccc3C2)c1 | -4% | -7 | 16% | -6% | .
O=C(O)c1cccc(S(=O)(=O)N2CCN(C(c3ccccc3)c3ccccc3)CC2)c1 | 10µM* | -34 | 13µM* | 0% | 19%
CC(=O)N1CCc2c(sc(NC(=O)C3CCN(S(=O)(=O)c4cccs4)CC3)c2C(N)=O)C1 | 12µM* | -11 | ? | -3% | .
COCCn1nnnc1CN(CCCN1CCOCC1)Cc1cc2c(C)ccc(C)c2[nH]c1=O | 6% | 42 | 12% | 13µM* | -1%
Nc1ncc(S(=O)(=O)c2ccc([N+](=O)[O-])cc2)s1 | . | 2 | . | . | .
CCc1ccc(NC(=O)C2=CC(c3cccs3)=NS(=O)(=O)N2C)cc1 | 49% | -75*! | 29% | 0% | 1%
CC(C)(C)N1CC(C(=O)Nc2ccc(C#N)cc2)CC1=O (stereo not drawn) | 1% | 17 | 196% | 12% | 3%
O=C(Nc1nccs1)C1CC(=O)N(CCc2ccc(F)cc2)C1 (stereo not drawn) | 3% | -62* | 12% | -2% | 1%
O=[N+]([O-])c1cccc(C=Nc2cccc3ccccc23)c1O | 1% | 29 | -2% | -3% | -23%
CCCCC1=CC2=CC(=O)C(C)(OC(=O)CC)C(=O)C2=CN1c1ccccc1 (stereo not drawn) | 10µM* | . | 13µM* | 4% | ?
CCCN(CCC)CCNC(=O)C1CCN(c2nc3ccc(CC)cc3s2)CC1 | . | -98* | . | -1% | .
CCOC(=O)c1c(-c2cccs2)csc1NC(=O)C(C)(C)C | 13µM* | -26 | . | -11% | -9%
O=C(Nc1nccs1)NC1CCCCC1 | 2.9µM* | 36 | 12% | -31% | 1%
COc1cccc(C2=NO[C@@H]3C(=O)N(c4ccc5c(c4)OCCO5)C(=O)[C@H]23)c1OC | 54% | -17 | 5% | 40µM* | ?
